The record followed here is PubChem BioAssay AID1986 (Sanford-Burnham Center for Chemical Genomics, 2009).

The assay is described as follows: cell-free HIV fusion peptide-binding blockers – biochemical, uHTS, fluorescence dequenching, primary screen (AID 1986). As to conditions: 30 min, stronger effect = higher value.

SMILES strings stand for the structures. In all, about 290,000 compounds went through this assay and about 890 (0.31%) were called active. Rule as the data show it: active = inhibition mostly above about 52% (no sharp cut-off); inactive = mostly below about 76%. For the sample, actives were picked, then their nearest neighbours and some compounds at random.

As usually defined, the inhibition is the drop in the measured response relative to a control, in per cent. Take `Cc1ccc(CSc2nnc(SCC(=O)N/N=C/C=C/c3ccco3)s2)cc1`: the inhibition (at 20 µM) was 46.7% (inactive).

With `CC(=O)Nc1ccc(S(=O)(=O)N2CCN(S(=O)(=O)N3CCCCC3)CC2)cc1`, the inhibition (at 20 µM) is 0.1% (inactive).

Consider `O=C(O)CCn1c(=O)n(CCC(=O)O)c(=O)n(CCC(=O)O)c1=O`, for which the inhibition (at 20 µM) is 0.1% (inactive).

`Oc1ccccc1N=Cc1c(O)ccc2ccccc12`: the inhibition (at 20 µM) was 67.4% (active).

Take `N#C/C(=C/c1ccc(N2CCCCCC2)o1)c1cccc(F)c1`: the inhibition (at 20 µM) is 3.6% (inactive).

Take `CCOC(=O)c1c(C)n(C)c2c(C)cc(O)c(OC(=O)CC)c12`: for the setting “at 20 µM”, the inhibition is 1.5% (inactive).

Regarding `O=C(O)COc1ccccc1C(Nc1ccccn1)c1cc(Cl)c2cccnc2c1O` (stereo unspecified), the inhibition (at 20 µM) is 56.9% (active).

With `NC(=O)C1CCN(C(=O)COc2ccc3c4c(c(=O)oc3c2)CCCC4)CC1`, the inhibition (at 20 µM) was -2.1% (inactive).

Regarding `CN(C)/N=C/c1c(O)ccc2ccccc12`, under “at 20 µM”, the inhibition was -5.1% (inactive).

For the molecule `CC(/C=C1\SC(=S)N(NC(=O)c2ccc(C)cc2)C1=O)=C\c1ccccc1`, for the setting “at 20 µM”, the inhibition was 6.4% (inactive).

On to `O=C(NC1CCCCC1)Oc1cc2oc(=O)sc2cc1Br`, for which the inhibition (at 20 µM) was -1.5% (inactive).

Consider `Cc1ccc(-c2c(C#N)c(N)n(-c3ccccc3)c(=O)c2C#N)cc1`, for which the inhibition (at 20 µM) was -0.6% (inactive).

On to `O=C(CCCN1C(=O)/C(=C\c2ccco2)SC1=S)Nc1ccc(O)cc1C(=O)O`, for which the inhibition runs as follows: (at 20 µM) 72% (inactive); (measured here: repeat confirmation average inhibition, at 18.6 µM) 13%.

For the molecule `O=C(CCN1CCc2ccccc2C1)c1ccc2c(c1)OCCO2`, the inhibition (at 20 µM) is 1.4% (inactive).

As to `CCOC(=O)C1=C(O)/C(=C/c2ccc(-c3ccccc3C(=O)O)o2)SC1=Nc1ccc(OC)cc1`, where the note is “at 20 µM”, the inhibition is 51.8% (active).

On to `CCN1C(=O)/C(=C/N2CCc3ccccc3C2)SC1=S`, for which the inhibition (at 20 µM) is 0.4% (inactive).

As to `CCOC(=O)C1=C(N)n2c(s/c(=C\c3cccs3)c2=O)=C(C(=O)OCC)C1c1cccs1` (stereo unspecified), the inhibition (at 20 µM) is 3.8% (inactive).

`N#C/C(=N\Nc1ccc(S(=O)(=O)N2CCc3ccccc32)cc1)C(N)=S`: the inhibition (at 20 µM) is 51.3% (active).

Regarding `CCc1nnc(NS(=O)(=O)c2ccc(NC(=S)NC(=O)/C=C/c3ccc(OC)cc3)cc2)s1`, the inhibition (at 20 µM) was 34.6% (inactive).

With `CN(C)c1cccc(C(=O)NNC(=S)NC2CC3CCC2C3)c1` (stereo unspecified), the inhibition (at 20 µM) was -1.9% (inactive).

As for `CCOC(=O)c1ccc(N2C(=O)c3n[nH]c(C)c3C2c2ccco2)cc1` (stereo unspecified), the inhibition (at 20 µM) is -0.8% (inactive).

For `CCCCc1ccc(-c2csc(/C(C#N)=C\c3ccco3)n2)cc1`, the inhibition (at 20 µM) is 58.3% (active).

On to `Cc1ccc(C(=O)NN2C(=O)/C(=C/c3cccn3C)SC2=S)cc1`, for which, for the setting “at 20 µM”, the inhibition was 24.4% (inactive).

Consider `CCC(=O)Nc1cccc(NC(=O)c2cccc([N+](=O)[O-])c2C)c1`, for which, for the setting “at 20 µM”, the inhibition is 1.2% (inactive).

In the case of `COc1ccc2c(ccc[n+]2CC(=O)c2ccccc2)c1`, the inhibition (at 20 µM) was 1.3% (inactive).
